Experimental data published in PMC13541613, “GHT-SELEX demonstrates unexpectedly high intrinsic sequence specificity and complex DNA binding of many human transcription factors”.

Experiments:
Assay in all cases: HT-SELEX; 20 mM HEPES pH 7, 140 mM KCl, 5 mM NaCl, 1 mM K2HPO4, 2 mM MgSO4, 100 uM EGTA, ZnSO4, 0.1% Tween20; room temperature, 1 h; high values mean tight binding
Conditions in all cases: protein: ivt; tags: eGFP (N-terminal); dsDNA, one strand shown
[1] = biological target: ZNF721 full-length (Homo sapiens, UniProt Q8TF20-2 1-923)
Chain of ZNF721 full-length (Q8TF20 other isoform, or with tags, fused parts or gaps): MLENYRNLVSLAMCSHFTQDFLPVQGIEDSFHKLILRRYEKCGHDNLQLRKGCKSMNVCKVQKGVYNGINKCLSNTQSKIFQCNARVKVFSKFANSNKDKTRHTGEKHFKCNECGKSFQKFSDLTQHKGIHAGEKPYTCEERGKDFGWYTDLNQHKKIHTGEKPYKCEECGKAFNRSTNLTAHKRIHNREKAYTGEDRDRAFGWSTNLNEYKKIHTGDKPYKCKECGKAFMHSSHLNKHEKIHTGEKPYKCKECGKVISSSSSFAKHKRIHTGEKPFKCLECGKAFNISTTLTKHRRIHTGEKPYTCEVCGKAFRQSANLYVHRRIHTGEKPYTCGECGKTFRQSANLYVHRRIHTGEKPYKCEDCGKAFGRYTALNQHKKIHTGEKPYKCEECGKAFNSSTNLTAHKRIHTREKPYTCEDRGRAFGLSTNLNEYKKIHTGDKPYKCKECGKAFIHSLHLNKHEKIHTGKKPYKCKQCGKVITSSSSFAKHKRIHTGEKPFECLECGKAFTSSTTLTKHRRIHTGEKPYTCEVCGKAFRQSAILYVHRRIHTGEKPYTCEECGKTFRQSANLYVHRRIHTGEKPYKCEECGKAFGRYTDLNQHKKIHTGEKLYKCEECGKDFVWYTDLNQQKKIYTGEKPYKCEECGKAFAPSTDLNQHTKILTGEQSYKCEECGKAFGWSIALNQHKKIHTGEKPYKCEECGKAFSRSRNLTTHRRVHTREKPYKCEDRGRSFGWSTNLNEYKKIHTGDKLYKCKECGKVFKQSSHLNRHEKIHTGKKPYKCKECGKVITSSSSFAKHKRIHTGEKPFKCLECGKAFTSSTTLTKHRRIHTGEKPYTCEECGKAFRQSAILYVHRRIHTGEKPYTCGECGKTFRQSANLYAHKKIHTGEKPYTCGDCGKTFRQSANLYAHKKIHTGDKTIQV
Method in brief: (§1)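 Full-length or DNA-binding-domain forms of a tagged transcription factor were produced in HEK293 lysate or cell-free extract and immobilised on beads. Incubation with a randomized 40-base DNA library ran for 1 h at room temperature in HEPES/KCl low-stringency buffer with Tween20, after which bound DNA was washed, heat-eluted, PCR-amplified over successive cycles and Illumina-sequenced. Binding strength is given as the relative k-mer count in selected reads, higher for tighter binding.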

[2] = biological target: ZNF721 DBD1 (Homo sapiens, UniProt Q8TF20-2 29-461)
Chain of ZNF721 DBD1 (Q8TF20 17-449): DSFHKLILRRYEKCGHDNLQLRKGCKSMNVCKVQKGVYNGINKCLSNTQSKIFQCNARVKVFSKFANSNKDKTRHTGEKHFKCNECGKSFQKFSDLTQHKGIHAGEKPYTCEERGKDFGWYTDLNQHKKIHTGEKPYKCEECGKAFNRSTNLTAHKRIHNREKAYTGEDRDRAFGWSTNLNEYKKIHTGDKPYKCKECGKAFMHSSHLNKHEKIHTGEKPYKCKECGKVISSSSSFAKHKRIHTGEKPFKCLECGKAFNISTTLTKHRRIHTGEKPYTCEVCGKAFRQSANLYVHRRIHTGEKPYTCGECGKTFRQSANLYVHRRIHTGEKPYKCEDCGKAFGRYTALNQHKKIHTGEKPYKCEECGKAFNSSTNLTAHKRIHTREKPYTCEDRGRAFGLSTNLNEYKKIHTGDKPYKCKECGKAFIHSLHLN
Method in brief: as §1

[3] = biological target: ZNF721 DBD2 (Homo sapiens, UniProt Q8TF20-2 395-923)
Chain of ZNF721 DBD2 (Q8TF20 383-911): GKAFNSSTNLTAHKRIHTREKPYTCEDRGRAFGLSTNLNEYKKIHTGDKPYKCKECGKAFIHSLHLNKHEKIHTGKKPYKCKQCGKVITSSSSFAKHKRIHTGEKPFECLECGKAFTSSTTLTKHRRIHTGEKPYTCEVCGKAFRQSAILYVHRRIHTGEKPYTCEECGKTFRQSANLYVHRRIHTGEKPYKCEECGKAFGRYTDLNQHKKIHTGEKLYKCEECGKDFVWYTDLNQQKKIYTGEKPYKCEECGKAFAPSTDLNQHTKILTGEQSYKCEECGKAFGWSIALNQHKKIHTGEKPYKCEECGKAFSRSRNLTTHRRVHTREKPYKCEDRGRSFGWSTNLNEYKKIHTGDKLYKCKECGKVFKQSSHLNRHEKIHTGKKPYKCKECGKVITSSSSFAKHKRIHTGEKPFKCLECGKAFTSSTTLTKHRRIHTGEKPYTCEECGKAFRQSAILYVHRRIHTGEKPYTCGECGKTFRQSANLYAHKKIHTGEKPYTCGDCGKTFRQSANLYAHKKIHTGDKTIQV
Method in brief: as §1

| Sequence | binding signal [1] | binding signal [2] | binding signal [3] |
| --- | --- | --- | --- |
| AAGGCATACC | 0.13 relative 10-mer count | 0.00183 relative 10-mer count | 0.114 relative 10-mer count |
| CCAAAAAACA | 0.16 relative 10-mer count | 0.00174 relative 10-mer count | 0.185 relative 10-mer count |
| CCGCCCCCCC | 0.197 relative 10-mer count | 0.00775 relative 10-mer count | 0.00192 relative 10-mer count |
| CCCCCCCCAA | 0.109 relative 10-mer count | 0.00316 relative 10-mer count | 0.00288 relative 10-mer count |
| AGGGTATCCA | 0.133 relative 10-mer count | 0.00858 relative 10-mer count | 0.224 relative 10-mer count |
| ACCCCACCCA | 0.173 relative 10-mer count | 0.00583 relative 10-mer count | 0.00419 relative 10-mer count |
| CCCACCCCCA | 0.28 relative 10-mer count | 0.0118 relative 10-mer count | 0.00647 relative 10-mer count |
| CCCGCCTCCC | 0.183 relative 10-mer count | 0.00954 relative 10-mer count | 0.00156 relative 10-mer count |
| GGTGGGGGGA | 0.186 relative 10-mer count | 0.00904 relative 10-mer count | 0.00407 relative 10-mer count |
| GTGGGTGGGA | 0.137 relative 10-mer count | 0.00729 relative 10-mer count | 0.00563 relative 10-mer count |
| CCCACACCCA | 0.107 relative 10-mer count | 0.00468 relative 10-mer count | 0.00455 relative 10-mer count |
| CCGCCCACCC | 0.268 relative 10-mer count | 0.0089 relative 10-mer count | 0.0018 relative 10-mer count |
| GCACCCCACC | 0.104 relative 10-mer count | 0.00284 relative 10-mer count | 0.00491 relative 10-mer count |
| CACCCCCCTC | 0.127 relative 10-mer count | 0.00633 relative 10-mer count | 0.00479 relative 10-mer count |
| CCACCCCACG | 0.131 relative 10-mer count | 0.00495 relative 10-mer count | 0.00491 relative 10-mer count |
| CCCCCACACC | 0.231 relative 10-mer count | 0.00821 relative 10-mer count | 0.00779 relative 10-mer count |
| CCCCGACCAC | 0.111 relative 10-mer count | 0.00422 relative 10-mer count | 0.00395 relative 10-mer count |
| AAAAGGCATA | 0.133 relative 10-mer count | 0.00161 relative 10-mer count | 0.116 relative 10-mer count |
| CCCATCCCCA | 0.106 relative 10-mer count | 0.00472 relative 10-mer count | 0.00551 relative 10-mer count |
| CACCCCCGCC | 0.193 relative 10-mer count | 0.00683 relative 10-mer count | 0.00288 relative 10-mer count |

| Sequence | binding signal [1] | binding signal [2] | binding signal [3] |
| --- | --- | --- | --- |
| GCCCCCGCCC | 0.146 relative 10-mer count | 0.00527 relative 10-mer count | 0.00132 relative 10-mer count |
| AAAAGCAGCC | 0.136 relative 10-mer count | 0.00261 relative 10-mer count | 0.112 relative 10-mer count |
| GCCCCACCAC | 0.137 relative 10-mer count | 0.00555 relative 10-mer count | 0.00743 relative 10-mer count |
| AAAAAGCTAT | 0.425 relative 10-mer count | 0.225 relative 10-mer count | 0.00192 relative 10-mer count |
| CCCCTCCCCG | 0.128 relative 10-mer count | 0.00527 relative 10-mer count | 0.00216 relative 10-mer count |
| CCCACAACCC | 0.106 relative 10-mer count | 0.00431 relative 10-mer count | 0.00348 relative 10-mer count |
| CAGCGTACCC | 0.239 relative 10-mer count | 0.00229 relative 10-mer count | 0.41 relative 10-mer count |
| CCCACCAACC | 0.171 relative 10-mer count | 0.00794 relative 10-mer count | 0.00563 relative 10-mer count |
| CCTCCCCCCC | 0.236 relative 10-mer count | 0.0115 relative 10-mer count | 0.00707 relative 10-mer count |
| CCCACCCGCA | 0.109 relative 10-mer count | 0.00316 relative 10-mer count | 0.00563 relative 10-mer count |
| CCTCCACCAC | 0.116 relative 10-mer count | 0.00564 relative 10-mer count | 0.00923 relative 10-mer count |
| AAAAGCAGTA | 0.17 relative 10-mer count | 0.0204 relative 10-mer count | 0.117 relative 10-mer count |
| CCCCACACCA | 0.118 relative 10-mer count | 0.00417 relative 10-mer count | 0.00575 relative 10-mer count |
| GCCCACCCCC | 0.215 relative 10-mer count | 0.00876 relative 10-mer count | 0.00779 relative 10-mer count |
| CCCTCACCCC | 0.193 relative 10-mer count | 0.00862 relative 10-mer count | 0.00276 relative 10-mer count |
| CCCCCCTGCC | 0.121 relative 10-mer count | 0.00399 relative 10-mer count | 0.00168 relative 10-mer count |
| CCCCCTCACC | 0.149 relative 10-mer count | 0.00624 relative 10-mer count | 0.00372 relative 10-mer count |
| CCCATCCACC | 0.103 relative 10-mer count | 0.00569 relative 10-mer count | 0.00827 relative 10-mer count |
| GGCGGGGGGA | 0.126 relative 10-mer count | 0.00619 relative 10-mer count | 0.0024 relative 10-mer count |
| CACCATCCCC | 0.118 relative 10-mer count | 0.00468 relative 10-mer count | 0.003 relative 10-mer count |

| Sequence | binding signal [1] | binding signal [2] | binding signal [3] |
| --- | --- | --- | --- |
| ACAAAAAAAG | 0.12 relative 10-mer count | 0.0121 relative 10-mer count | 0.0533 relative 10-mer count |
| AGGGCGGGGG | 0.14 relative 10-mer count | 0.0056 relative 10-mer count | 0.00276 relative 10-mer count |
| CCCCCTCCCA | 0.157 relative 10-mer count | 0.00784 relative 10-mer count | 0.00455 relative 10-mer count |
| ATAAAAAAGC | 0.12 relative 10-mer count | 0.0221 relative 10-mer count | 0.0443 relative 10-mer count |
| GCCCTCCCCC | 0.163 relative 10-mer count | 0.00716 relative 10-mer count | 0.00911 relative 10-mer count |
| GAAAAGCAGC | 0.106 relative 10-mer count | 0.00147 relative 10-mer count | 0.125 relative 10-mer count |
| AGGGGGGTGG | 0.157 relative 10-mer count | 0.00835 relative 10-mer count | 0.00407 relative 10-mer count |
| CCGCCCCCTC | 0.128 relative 10-mer count | 0.00573 relative 10-mer count | 0.00324 relative 10-mer count |
| AAAAGCATAC | 0.149 relative 10-mer count | 0.0247 relative 10-mer count | 0.039 relative 10-mer count |
| CCACGCCCCC | 0.187 relative 10-mer count | 0.00605 relative 10-mer count | 0.0024 relative 10-mer count |
| CCAAAAAAAG | 0.124 relative 10-mer count | 0.00812 relative 10-mer count | 0.0564 relative 10-mer count |
| GGGCGGGGGA | 0.122 relative 10-mer count | 0.00482 relative 10-mer count | 0.00216 relative 10-mer count |
| AAACAGCATG | 0.284 relative 10-mer count | 0.00101 relative 10-mer count | 0.345 relative 10-mer count |
| CCCACACCCC | 0.278 relative 10-mer count | 0.00977 relative 10-mer count | 0.00407 relative 10-mer count |
| ACCACCCCAC | 0.201 relative 10-mer count | 0.0072 relative 10-mer count | 0.00479 relative 10-mer count |
| GCCTCCCCCC | 0.115 relative 10-mer count | 0.00518 relative 10-mer count | 0.00791 relative 10-mer count |
| AAAAAAAGAG | 0.126 relative 10-mer count | 0.00949 relative 10-mer count | 0.0578 relative 10-mer count |
| ACCCCCCCAC | 0.169 relative 10-mer count | 0.00697 relative 10-mer count | 0.00695 relative 10-mer count |
| AGGTGGTGGG | 0.113 relative 10-mer count | 0.00601 relative 10-mer count | 0.00587 relative 10-mer count |
| CACCGCCACC | 0.117 relative 10-mer count | 0.00339 relative 10-mer count | 0.00384 relative 10-mer count |
